Screens as filed in PubChem.
Most compounds without a hit are left out; they make up all but 5.8% or so of the library.
RORg inh – ROR gamma (mouse) transcription inhibition | 310,000 tested, 5.4% active | AID 2551 | Potency, µM (doses to about 53.6 µM), for the others: at the top dose activity change, negative = inhibition, most hits filed as inhibitors | P51450 | Drosophila S2 Gal4-RORgamma UAS-luciferase reporter, 20 h; further: potency means the concentration at half of the fitted maximal effect; on the % scale 0 is the no-effect control and ±100 the full control effect; nearly all actives have a fitted effect of over 60% in size
Target sequence (P51450 whole entry, looked up, the tested form may be a part): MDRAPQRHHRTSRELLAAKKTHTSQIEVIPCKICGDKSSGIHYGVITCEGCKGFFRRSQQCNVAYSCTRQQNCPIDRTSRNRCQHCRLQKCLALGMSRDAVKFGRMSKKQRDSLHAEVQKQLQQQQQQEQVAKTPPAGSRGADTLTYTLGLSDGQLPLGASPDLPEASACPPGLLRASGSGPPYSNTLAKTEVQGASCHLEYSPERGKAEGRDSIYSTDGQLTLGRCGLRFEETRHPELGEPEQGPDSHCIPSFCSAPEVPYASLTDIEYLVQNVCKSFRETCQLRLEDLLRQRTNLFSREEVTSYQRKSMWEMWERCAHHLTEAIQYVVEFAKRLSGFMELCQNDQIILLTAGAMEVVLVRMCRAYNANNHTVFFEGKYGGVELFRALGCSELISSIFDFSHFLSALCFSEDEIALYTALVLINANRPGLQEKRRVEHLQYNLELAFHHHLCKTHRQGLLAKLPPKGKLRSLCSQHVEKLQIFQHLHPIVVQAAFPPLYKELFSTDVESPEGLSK
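Luciferase reporter read in Schneider cells carrying Gal4-RORγ (mouse) and UAS-Photinus luciferase; cells given compound 1 h before 700 uM copper sulfate induction, then incubated 20 h at ambient temperature.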
VP16 counter – counter-screen for ROR gamma inhibitors: Gal4-VP16 reporter; Drosophila S2 Gal4-VP16 UAS-luciferase, luminescence, 20 h; Potency, µM (top dose mostly 53.6 µM), for inactives: top-dose activity, negative = inhibition, usual class: inhibitors; 310,000 tested, 3.5% active;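 further: Gal4-VP16 expression switched on by copper sulfate through the metallothionein promoter; potency means the concentration at half of the fitted maximal effect; on the % scale 0 is the no-effect control and ±100 the full control effect; nearly all actives have a fitted effect of over 50% in size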
TRPV1 potentiator – enhances activation of the human vanilloid receptor TRPV1 | Q8NER1 | TRPV1-expressing cells, Fluo-8 calcium influx, capsaicin EC20 potentiation | potentiation, % at 8.33 µM | 320,000 tested, 0.02% active; in the data active means potentiation above about 80%; inconclusive means between about 30% and that limit; further: 0% is about no effect
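TRPV1-expressing cells were cultured overnight at 35.5C and loaded with Fluo-8 calcium dye for 40 to 90 min at room temperature. After a 10 s baseline, compound was added and calcium influx was read kinetically for 3 min (ex 480/em 520 nm).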
TRPV1 ag – activates the human vanilloid receptor TRPV1; Q8NER1; TRPV1-expressing cells, Fluo-8 calcium influx, agonist mode; activation, % at 8.33 µM; 320,000 tested, 0.19% active; AID 540275; in the data active means activation above about 80%; inconclusive means between about 30% and that limit; further: 0% is about no effect
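Cells expressing TRPV1 were dye-loaded with Fluo-8 and read kinetically: 10 s baseline, 3 min after compound (agonist portion), then 2 min after EC20 capsaicin (allosteric enhancer portion). Calcium-bound dye fluorescence at 480/520 nm.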
uPA generation – inhibitors of cell surface uPA generation. cell surface uPA generation assay, qHTS. Potency, µM (titrated, usually from 38.3 µM), for the others: top-dose activity change, negative = inhibition, most hits filed as inhibitors. 330,000 tested, 0.31% active. AID 540303; active means well fitted inhibition curve with a large enough effect; inconclusive means small, poorly fitted or top-dose-only effect; inactive means no such curve, though single readings can be large or run the other way; tested in mouse RAW 264.7 cells; further: potency means the concentration at half of the fitted maximal effect; on the % scale 0 is the no-effect control and ±100 the full control effect; nearly all actives have a fitted effect of over 55% in size
Starred values were filed as active, the others as inactive; ? = inconclusive; / = no result shown; ! = repeats disagree; [ ] = remark or other dose. Unless noted, the call rests on the fitted dose curve; in most records, active means well fitted curve in the direction sought with a large enough effect; inconclusive means small, poorly fitted or top-dose-only effect, or another doubt; inactive means no such curve, though single readings can be large; an effect the other way counts as inactive or inconclusive.

SMILES | RORg inh | VP16 counter | TRPV1 potentiator | TRPV1 ag | uPA generation
O=[N+]([O-])c1ccc2[nH]c(O)c(N=NC(=S)NCC3CCCO3)c2c1 (stereo unspecified) | 4µM* | ? | 4 | -3 | -3%
Cc1c(Cl)cccc1NC(=S)NCCc1ccc(Cl)cc1 | 5.6µM* | 3.2µM* | -16 | 28 | 3%
NC(=O)c1ccccc1N/C=C/C(=O)c1ccc(Cl)cc1Cl | 0.63µM* | 4µM* | -9 | -3 | -8%
c1ccc2nc(-c3ccncc3)ccc2c1 | -40% | 1% | -7 | 7 | /
O=C(NNc1nc2cc3c(cc2s1)OCCO3)c1ccccc1 | 4µM* | -16% | 6 | -4 | 0%
O=C(NC(=S)Nc1cccc2[nH]ncc12)c1ccccc1 | -9% | -7% | 4 | -2 | -2%
Cc1ccc(NC(=S)Nc2ccccn2)cc1C | 0.71µM* | 3.2µM* | -11 | ? | 12%
N/C(=N/OC(=O)c1cccc([N+](=O)[O-])c1)c1cccc([N+](=O)[O-])c1 | 6% | -10% | -1 | -1 | -2%
COc1ccc(/C=N/NC(=O)CCn2cnc(-c3ccccc3)c2-c2ccccc2)cc1OC | ? | 13µM* | -1 | 9 | -12%
COc1cc(OC)c(N(C)S(=O)(=O)c2cccc(C(=O)NC(C)C3CC4CCC3C4)c2)cc1Cl (stereo unspecified) | 4% | 0% | -3 | 3 | -1%
CCCNC(=S)NNC(=O)c1cc(C2CC2)nc2ccccc12 | 11µM* | 10µM* | 4 | -3 | 1%
Cn1c2ccccc2c(=O)c2cc(C#CC3=CCCCC3)ccc21 | / | / | -6 | 3 | 6.3µM*
COc1cccc(Oc2cn[nH]c2-c2ccc(O)cc2O)c1 | ? | ? | 4 | -5 | -3%
Cc1nnc(NC(=O)c2ccccc2NC(=O)c2ccccc2)s1 | 18µM* | -17% | -3 | 8 | -21%
Fc1ccccc1NC(=S)Nn1cnnc1 | -29% | -2% | 8 | -11 | 5%
C/C(=N\Nc1nccnc1Cl)c1c(F)c(F)c(F)c(F)c1F | 8.9µM* | ? | -1 | -1 | 4%
O=C1N/C(=N\N=C\c2ccco2)SC1Cc1ccccc1[N+](=O)[O-] (stereo unspecified) | 3.2µM* | 5µM* | 13 | 0 | ?
COc1ccc(CNc2ncnc3c2[nH]c2ccccc23)cc1 | ? | 6.3µM* | 1 | 17 | 2%
CC(C)(C)/C(O)=C(/C#N)c1nc2ccccc2[nH]1 | 11µM* | ? | -15 | ? | -1%
COC(=O)c1cc(OC)c(OC)cc1NC(=O)Cn1nnc(-c2ccccc2Cl)n1 | -17% | 8% | -15 | 3 | /
Cc1ccc(NC(=O)CN(C)C2CCCCC2)cc1Br | -13% | -7% | -21 | ? | -2%
Cc1ccc(-c2ocnc2C(=O)Nc2ccccc2NC(=O)c2ccccn2)cc1 | 1.6µM* | 11µM* | -2 | ? | -1%
O=C(N/N=C/c1cccs1)c1n[nH]c2c1CCCC2 | 5µM* | 7.9µM* | -17 | ? | ?
Cc1cc(C(=O)Nc2cc(C(C)(C)C)on2)c(C)o1 | 10µM* | 2% | -16 | ? | ?
COc1ccc2c(c1)O[C@@H](c1ccc3c(c1)OCO3)[C@H](OC(=O)NCCOc1ccccc1)C2=O | 26% | -3% | / | / | /
SMILES | RORg inh | VP16 counter | TRPV1 potentiator | TRPV1 ag | uPA generation
OC[C@@H](O)C(O[C@@H]1O[C@@H](CO)[C@H](O)[C@H](O)[C@H]1O)[C@H](O)[C@@H](O)CO (stereo partly specified) | -19%[10 µM] | 7% | / | / | /
CC(=O)OCC1OC(C#CCC2CCCCC2)C=CC1OC(C)=O (stereo unspecified) | ? | -13%[10 µM] | / | / | /
CNc1nc2ccccc2n1CC(=O)c1ccccc1 | -13% | 11% | 2 | 0 | -6%
COc1cc(/C=C/C(=O)N2CCCCC2=O)cc(OC)c1OC | 7.1µM* | 7.9µM* | / | / | /
Cc1cccc(NC(=S)NC(NC(=O)OCc2ccccc2)C(Cl)(Cl)Cl)c1 (stereo unspecified) | 11µM* | ? | -7 | 3 | -14%
CSc1cccc(NC(=S)NC(=O)c2cccnc2)c1 | 10µM* | 11µM* | -6 | 13 | ?
